Common to all, as to test: NCI-60 one-dose screen, 48 h (100 = growth as untreated, 0 = no growth, -100 = all killed)
What all share (details): 10 µM unless noted

Experiment [1] has as its system SK-MEL-2 melanoma.
Experiment [2] deals with EKVX NSCLC.
Experiment [3] concerns SN12C renal.
In experiment [4] the test system is UO-31 renal.
In experiment [5] the test system is TK-10 renal.
Experiment [6] concerns ACHN renal.
In experiment [7] the test system is CAKI-1 renal.
The subject of experiment [8] is A498 renal.
Experiment [9] relates to CCRF-CEM leukemia.
The test system of experiment [10] is SR leukemia.
Experiment [11] deals with RPMI-8226 leukemia.
Experiment [12] relates to OVCAR-8 ovarian.
For experiment [13], the system named is OVCAR-5 ovarian.
Experiment [14] has as its system OVCAR-4 ovarian.
The subject of experiment [15] is SK-OV-3 ovarian.
For experiment [16], the system named is IGROV1 ovarian.
The test system of experiment [17] is OVCAR-3 ovarian.
The subject of experiment [18] is HS 578T breast.
Experiment [19] relates to NCI/ADR-RES ovarian.
For experiment [20], the system named is MOLT-4 leukemia.

The structures appear in SMILES notation. Compounds without any hit were thinned out: in the full panel of roughly 83,000, 20% have a hit.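 Method: cells in 96-well plates; compound added at one concentration; 48 h incubation; percent growth measured; values under 10 scored active.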 Unmarked numbers belong to inactive results. Calls of active or inactive are those of the source.

On to `O=C(CSC(=S)n1cnnc1)NC(=O)c1ccccc1`, for which the growth is 106% in [1]; 104% in [2]; 103% in experiment [3]; 87.8% in experiment [4]; 101% in experiment [5]; 105% in experiment [6]. Besides, the growth in experiment [7] was 104%; in [8], 106%; in experiment [9], 99.2%; in [10] it was 85.3%; in [11], 100%; in experiment [12] it was 115%. Besides, the growth was 100% in experiment [13]; 100% in experiment [14]; 105% in [15]; 108% in experiment [16]; 96.7% in experiment [17]; 103% in experiment [18]. Also, the growth in [19] was 99.7%.

As to `N#CC1=C(N)Oc2c(sc3c(Br)cccc23)C1c1ccc(Cl)cc1` (stereo unspecified), the growth in experiment [1] was -2.16% (active); in experiment [2], 34.3%; in [3], 30%; in experiment [4], 34.2%; in experiment [5], 37.8%; in experiment [6], 43.6%. Further, the growth in [7] is 39.3%; in [8], 16.3%; in [9], 13.7%; in experiment [20], 3.26% (active); in [11], 12.6%; in experiment [12], 23%. The growth in [13] is 26.3%; in experiment [14], 61.2%; in [15] it was 27.1%; in experiment [16] it was 27.2%; in [17] it was 0.89% (active); in [18], 26.4%. In experiment [19], the growth is 0.969% (active).

Take `CCc1ccc(CCCC(=O)O)cc1`: the growth in experiment [1] was 103%; in experiment [2] it was 96.3%; in experiment [3], 93.7%; in experiment [4] it was 92.1%; in [5], 99.9%; in experiment [6] it was 101%. The growth in experiment [7] was 94%; in experiment [8], 95%; in [9], 104%; in experiment [10], 96.2%; in experiment [11], 103%; in experiment [12], 107%. Besides, the growth in [13] is 98.3%; in experiment [14], 104%; in [15], 100%; in [16], 105%; in experiment [17], 108%; in experiment [18], 101%. The growth in [19] was 99.1%.

As for `CSc1nc2ccccc2cc1/C=C1/C=C(c2ccccc2)NC1=O`, the growth in [1] was 81%; in experiment [2], 84.9%; in experiment [3], 94.1%; in experiment [4], 91.9%; in [5], 123%; in experiment [6], 102%. Further, the growth in experiment [7] was 77.9%; in [8], 69.9%; in experiment [9], 68.8%; in [10], 27.4%; in experiment [11] it was 81.9%; in experiment [12], 82.5%. The growth in experiment [13] was 99.5%; in experiment [14], 84.7%; in experiment [15] it was 85.1%; in experiment [16], 79.4%; in experiment [17] it was 71.7%; in experiment [18], 80%. Also, the growth in [19] was 76.2%.

For the compound `CSc1nc2ncc([N+](=O)[O-])c(=O)n2[nH]1`, the growth is 107% in [1]; 100% in experiment [2]; 108% in experiment [3]; 87.5% in [4]; 97.8% in experiment [5]; 103% in experiment [6]. Moreover, the growth in experiment [7] is 92.8%; in experiment [8], 88.3%; in experiment [9], 99.6%; in [10], 107%; in experiment [11], 107%; in experiment [12], 104%. Also, the growth is 102% in experiment [14]; 113% in [15]; 105% in experiment [16]; 113% in experiment [17]; 103% in experiment [18]; 101% in experiment [19].

With `O=C(Nc1nc2ccc(C(=O)N3CCN(/C=C/c4ccccc4)CC3)cc2s1)c1ccc(NCCc2ccccc2)c([N+](=O)[O-])c1`, the growth in experiment [1] was 87.6%; in experiment [2], 50.6%; in [3], 61.3%; in experiment [4], 37.8%; in [5], 87.7%; in experiment [6], 80.9%. For the same compound, the growth in [7] was 50.6%; in [8] it was 48.3%; in experiment [9], 22.8%; in [10], -13.7% (active); in experiment [11] it was 18.5%; in experiment [12], 68.4%. For the same compound, the growth in experiment [13] was 83.6%; in experiment [14] it was 42.9%; in experiment [15], 62.9%; in experiment [16] it was 64.3%; in experiment [17], 59.3%; in experiment [18], 69%. Besides, the growth in experiment [19] was 70.2%.

As for `Cc1ccc(C2=Nc3c(N)ncnc3NC(c3cccc(Nc4ccnc5cc(C(F)(F)F)ccc45)c3)C2)cc1` (stereo unspecified), the growth in [1] is -11.1% (active); in [2] it was 25.2%; in [3], 50%; in experiment [4], 26.4%; in experiment [5] it was 64.7%; in experiment [6] it was 58.1%. For the same compound, the growth was 21% in experiment [7]; 47.8% in [8]; 4.56% (active) in [9]; -2.37% (active) in [20]; -26.6% (active) in experiment [11]; 48.5% in experiment [12]. Also, the growth was 75.2% in experiment [13]; 45.6% in experiment [14]; 46.7% in experiment [15]; 44.7% in [16]; 39.2% in experiment [17]; 43.3% in experiment [18]. The growth in [19] was 17.4%.

Consider `N#Cc1c(-c2ccccc2)cc(-c2ccccc2)n(CCCC(=O)Nc2ccccc2N)c1=O`, for which the growth in [1] is 46.4%; in experiment [2], 79.1%; in [3] it was 70.5%; in experiment [4], 49.1%; in experiment [5] it was 104%; in experiment [6], 63.8%. The growth is 38.2% in experiment [7]; -5.55% (active) in experiment [8]; 56.3% in experiment [9]; 22.4% in experiment [10]; 48.9% in [11]; 69.1% in experiment [12]. For the same compound, the growth was 95% in [13]; 91.9% in experiment [14]; 95.6% in experiment [15]; 51.7% in experiment [16]; 26.2% in experiment [17]; 43.5% in [18]. In experiment [19], the growth is 39.5%.

For the origin of these results see PubChem BioAssay (NCI).
